ssDAF-12 act = S. stercoralis DAF-12 activation, primary screen. 1% of 370,000 active. AID 652126. activation, % at 6.8 µM. HEK293 ssDAF-12/GRIP1 lit1-tk-luc reporter, luminescence; % of 3 µM dafachronic acid response;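 active = activation above the mean over all tested compounds plus 3 SD, cut at about 0.9% in these data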;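 also: 0% = DMSO-only wells and 100% = 3 µM delta7-dafachronic acid wells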
DAX1 inh-1 = inhibitors of human orphan nuclear receptor DAX1 (NR0B1); AID 504766; 0.99% of 340,000 active; inhibition, % at 6.75 µM; HEK293 Gal4-DAX1 luciferase reporter, luminescence;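 active = inhibition above the mean over all tested compounds plus 3 SD, cut at about 4.2% in these data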;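 also: 0% = DAX1-transfected cells with DMSO and 100% = empty-vector control cells with DMSO; inhibition shows as a rise in luminescence from relieved DAX1 repression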
Target sequence (P51843 207-470 limits assumed): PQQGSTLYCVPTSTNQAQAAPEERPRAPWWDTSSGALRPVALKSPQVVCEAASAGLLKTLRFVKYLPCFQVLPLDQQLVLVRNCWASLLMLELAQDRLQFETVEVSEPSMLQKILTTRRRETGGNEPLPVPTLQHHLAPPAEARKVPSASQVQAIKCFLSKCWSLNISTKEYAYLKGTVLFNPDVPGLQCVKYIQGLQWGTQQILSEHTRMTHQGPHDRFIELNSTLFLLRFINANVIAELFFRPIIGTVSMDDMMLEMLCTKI
hgDAF-12 ag = activates the H. glycines DAF-12 receptor ligand-binding domain; 1.8% of 370,000 active; HEK293 GAL4-hgDAF12 UAS-luciferase reporter, agonist luminescence; normalized to butyrate control; activation, % at 6.8 µM;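 active = activation above a cutoff set at the mean of all screened compounds plus 3 SD, cut at about 10% in these data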;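 also: 0% = DMSO wells and 100% = sodium butyrate wells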
DAX1 inh-2 = blocks DAX1 repression of SF-1 activated StAR promoter; HEK293T StAR-luciferase reporter, SF-1/DAX-1 repression relief; inhibition, % at 6.8 µM; 1.1% of 370,000 active; AID 652010;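 active = inhibition above the mean over all tested compounds plus 3 SD, cut at about 3.6% in these data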;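 also: 0% = DAX-1 cells with DMSO and 100% = cells lacking DAX-1 with DMSO; higher inhibition means more luminescence from relief of DAX-1 repression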
hcDAF-12 act = activators of H. contortus DAF-12 nuclear receptor | activation, % at 6.8 µM | 1.4% of 370,000 active | HEK293 hcDAF-12 lit1-tk-luc reporter, luminescence; 0% DMSO, 100% Δ7-dafachronic acid;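 active = activation above the mean of all tested compounds plus 3 SD, cut at about 5.5% in these data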;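 also: 100% = response to 3 µM Δ7-dafachronic acid high control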
Numbers without * were called inactive; / = no result shown. Most compounds without a hit are left out; they make up all but 4.1% or so of the library.

SMILES	ssDAF-12 act	DAX1 inh-1	hgDAF-12 ag	DAX1 inh-2	hcDAF-12 act
O=C(Nc1ccc(Cl)c(Cl)c1)C1CCCN(c2nnc(-n3cccc3)s2)C1 (stereo unspecified)	-1	/	-3	0	-2
Cn1c(=NC(=O)C(C)(C)C)sc2cccc(F)c21	-2	4.3*	1	1	-1
O=C(O)C1(Nc2ccccc2Cl)CCCC1	-1	-1	3	0	0
COCCCNC(=O)C[C@H]1C[C@@]2(C(=O)OC)C(=C[C@H](C3CCCC3)O[C@@H]2C)N(CCC2=CCCCC2)C1=O	-2	/	-1	-1	-2
COc1cccc(C2c3[nH]c4ccccc4c3CCN2Cc2cnc(C)s2)c1OC (stereo unspecified)	1.1*	0	0	0	3
CC(O)CN=c1cc(-c2ccccc2)oc2ccc(Cl)cc12 (stereo unspecified)	-1	0	11*	1	4
Cc1ncc2c(c1OC(=O)c1ccccc1)COC(C)(C)OC2	-1	5.1*	1	0	0
Cc1ccc(-c2cn(-c3ccccc3)c(SCC(N)=O)n2)cc1C	-1	0	7	2	0
CC(=O)NCc1ccc(C(=O)CN2C(=O)NC3(CCCCC3C)C2=O)s1 (stereo unspecified)	-1	0	12*	0	1
Cc1cc(NS(=O)(=O)c2ccc(NC(=O)CSc3nnc(-c4ccco4)n3-c3ccc(Cl)cc3)cc2)nc(C)n1	0	/	2	0	-2
S=C(Nc1cc(Cl)cc(Cl)c1)NC(c1ccccc1)c1ccccc1	-2	/	-7	/	-4
O=C(COC(=O)c1cc2ccccc2cc1O)Nc1cccnc1Cl	1.0*	0	2	0	4
Cc1onc(-c2ccccc2)c1C(=O)Nc1cccc(C#N)c1	-2	2	11*	-2	2
O=C(Nc1nc2c(s1)CCCC2)c1ccc(N2C(=O)CCC2=O)cc1	-1	1	4	4.2*	4
O=C(c1ccc(Cl)cc1)c1cnc(-c2ccc(Cl)cc2)s1	-1	0	1	0	0
CCN(C(=O)[C@@H](C1CC1)[C@@H](O)c1ccc(C(C)=O)cc1)c1ccccc1	-1	/	-2	0	-2
Cc1cc(NC(=O)C(C)C)ncc1NC(=O)c1ccco1	-1	5.9*	1	0	0
COc1ccc(-c2cc(C(=O)NN=C/C(C)=C/c3ccccc3)[nH]n2)cc1	-2	/	-2	-2	-1
Cc1sc2nc(-c3cccnc3)nc(Cl)c2c1-c1ccccc1	-1	4.3*	3	0	-4
O=C(Nc1cccc(C(=O)Nc2ccc(F)cc2F)c1)c1ccccc1	-1	7.2*	-1	0	-3
Cc1cc(NC(=O)c2cc(C)on2)no1	0	0	0	-1	3
Clc1ccccc1N1CCN(Cc2c[nH]c3ccccc23)CC1	0	-1	1	0	3
COc1cc(Cl)ccc1OCc1cc(C(=O)N2CCCCCCC2)no1	0	0	3	1	1
COc1cc2cc3c(N)c(C(=O)NCc4ccco4)sc3nc2cc1OC	/	0	/	/	/
Cn1c(=NC(=O)c2ccccc2[N+](=O)[O-])sc2cccc(F)c21	-1	3	13*	3	0
SMILES	ssDAF-12 act	DAX1 inh-1	hgDAF-12 ag	DAX1 inh-2	hcDAF-12 act
O=C(COc1ccc(S(=O)(=O)N2CCCC2)cc1)NCc1ccco1	/	2	/	/	/
COc1cccc2cc(-c3nnc(-c4ccccc4)o3)c(=O)oc12	-1	4	11*	1	1
CCOC(=O)c1[nH]c2ccccc2c1NC(=O)Nc1ccc(OC)cc1	0.9*	1	2	0	4
S=C(Nc1ccc2[nH]ccc2c1)NC1CCCCC1	0	4.7*	9	1	2
O=C(OC12CCCN(C1)/C(=C/c1cccc(Cl)c1)C2)c1cccc(F)c1 (stereo unspecified)	-1	/	-2	0	-3
Cc1cc(=O)[nH]c2ccc(S(=O)(=O)Nc3ccccc3)cc12	0	4.2*	0	0	1
Cc1cc(C(=O)N/N=C/c2ccc3c(c2)OCO3)c(C)o1	-1	3	11*	0	1
NC(=O)Nc1cccc2ccccc12	1.7*	1	-1	1	3
O=C(Nc1cccc(C(F)(F)F)c1)C1CCCN(c2ncccn2)C1 (stereo unspecified)	-1	-1	-2	-1	-3
COc1ccc(S(=O)(=O)N(C)C[C@H]2Oc3ccc(NC(=O)c4ccncc4)cc3C(=O)N([C@H](C)CO)C[C@@H]2C)cc1	2.6*	-1	-1	1	-1
O=C(NC(=S)Nc1nc2ccc(F)cc2s1)c1ccco1	2.6*	2	5	2	5.8*
Cc1nn(-c2ccccc2)c(N)c1N=O	-1	/	3	0	2
CCOC(=O)C1CCCN(CC(=O)Nc2cc(C)cc(C)c2)C1 (stereo unspecified)	-1	0	1	1	0
CCOC(=O)c1c(-c2ccccc2)cn2c(C)cc(C)nc12	-1	0	12*	1	0
CC(C)c1ccc(NC(=O)Nc2nc(C(C)N)cs2)cc1 (stereo unspecified)	-1	/	-3	-1	1
OCC1COC(c2ccccc2)=N1 (stereo unspecified)	-2	/	-4	2	-2
COc1ccc2c(c1)c(=O)oc1cc(O)ccc12	-1	4.7*	0	0	-2
N#CCC(=O)Nc1ccc(C(=O)OCC(=O)NC(=O)Nc2ccc3c(c2)OCCO3)cc1	0	2	10	4.2*	4
CCCCN1CCN(C(=O)C2CCN(S(=O)(=O)c3ccc4[nH]c(=O)oc4c3)CC2)CC1	-2	/	1	0	-1
CC1CN/C(=C\C(=O)c2ccccc2)C(=O)N1 (stereo unspecified)	-1	0	8	2	1
CC(C)CNC(=O)c1cc(-c2ccc3c(c2)OCO3)on1	0	3	9	3	3
Cc1ccc(-c2cc(NC(=O)c3ccccc3[N+](=O)[O-])n[nH]2)cc1	-1	-2	1	0	-1
c1ccc(-c2nc(-c3ccncc3)no2)cc1	-1	3	8	0	2
Cc1ccc(C=Nc2ccccc2C(N)=O)cc1	0	1	12*	0	5.9*
Cc1csc(-c2nc3ccccc3n2C(C)c2nc3ccccc3[nH]2)c1 (stereo unspecified)	0	/	-1	1	5.7*

From PubChem BioAssay
